Only a selection was taken, and hits are over-represented in it overall.
BL2 CD40 inh: CD40 pathway inhibition in BL2 cells; BL2 NF-kB luciferase reporter, CD40L-induced, 4 h; inhibition, % at 10 µM; hit rate 0.94% among 83,000; AID 1053188;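 active = mean inhibition of at least 50% with a set share of replicates also reaching that level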;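 also: 0% = neutral control wells and 100% = IKK inhibitor VII at 50 µM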
* = called active by the depositor; [ ] = another dose, or the depositor's remark.

SMILES	BL2 CD40 inh
C[C@]12CC[C@@H](O)C[C@@H]1CC[C@@H]1[C@@H]2CC[C@]2(C)[C@@H](C(=O)CO)CC[C@@H]12	-8[25 µM]
O=C1NC2C(O)C(O)C(O)C(O)C2c2cc3c(c(O)c21)OCO3 (configuration not stated)	97*
CC(C)NC(C)C(=O)c1ccc2ccccc2c1 (configuration not stated)	9
C=CCN1[C@@H]2CN(C(=O)NC(C)C)C[C@H]1C2c1ccc(Br)cc1 (some centres not stated)	0
CC1=NNC(=O)C1Br (configuration not stated)	52*
C[C@H](CO)N1C[C@H](C)[C@H](CN(C)C(=O)Oc2cccc3ccccc23)OCc2cn(nn2)CCCC1=O	3[25 µM]
O=C(Cc1cccnc1)N1CCCCN2[C@H](C1)[C@@H](c1ccc(C#CC3CCCC3)cc1)[C@@H]2CO	-4[25 µM]
CC(=NNC(=S)N1CC2CCC(CC2)C1)c1nccs1	66*
O=C1NC2C(=CC(O)C(O)C2O)c2cc3c(c(O)c21)OCO3 (configuration not stated)	108*
COc1ccccc1CN1[C@H](CO)[C@@H](c2ccccc2)C12CN(C(=O)Cc1ccccc1)C2	15[25 µM]
CC1=C[C@H]2[C@]3(O)[C@H](C)[C@@H](O)[C@@]4(O)[C@H]([C@@H]3C=C(CO)C[C@]2(O)C1=O)C4(C)C	-1[25 µM]
COc1ccccc1CN1[C@H](CO)[C@H](c2ccccc2)C12CN(C(=O)Cc1ccccc1)C2	20[25 µM]
C=CCN1[C@@H]2CN(S(C)(=O)=O)C[C@H]1C2c1ccccc1 (some centres not stated)	-1
C[C@@H]1CN([C@@H](C)CO)C(=O)CCCn2cc(nn2)CO[C@@H]1CN(C)C(=O)Oc1cccc2ccccc12	1[25 µM]
OC[C@@H]1Nc2ccc(C#Cc3cccnc3)cc2[C@H]2NCC[C@@H]12	6[25 µM]
C[C@@H]1CN([C@H](C)CO)C(=O)c2c(c3ccccc3n2C)-c2ccccc2CO[C@H]1CN(C)C(=O)Oc1ccccc1	9
CC12CCC3C(CCC4(O)CC(O)CCC34C=NO)C1(O)CCC2C1=COC(=O)C1 (configuration not stated)	56*
O=C(Cc1ccncc1)N1CCCCN2[C@H](CO)[C@@H](c3ccc(C#Cc4ccccc4F)cc3)[C@@H]2C1	-21[25 µM]
O=C(Cc1ccccn1)N1CCCCN2[C@H](CO)[C@@H](c3ccc(-c4ccccc4F)cc3)[C@@H]2C1	21[25 µM]
CC1=CC2OC3CC4OC(=O)C=CC=CC(=O)OCCC(C)C(O)C(=O)OCC2(CC1O)C4(C)C31CO1 (configuration not stated)	103*
O=C(O)[C@@H]1[C@@H](CO)[C@@H]2Cn3c(ccc(-c4ccccc4)c3=O)[C@H]1N2S(=O)(=O)c1ccccc1F	5[25 µM]
FC(F)(F)CN1C[C@@H]2C(c3ccccc3)[C@H](C1)N2CC1CC1 (some centres not stated)	3
N#CC(C#N)=NNc1cccc(Cl)c1	75*[25 µM]
CC12CCC3C(CCC4(O)CC(O)CCC34C=O)C1(O)CCC2C1=CC(=O)OC1 (configuration not stated)	75*
COc1ccc(OC(=O)N(C)C[C@H]2OCc3ccccc3-c3c(n(C)c4ccccc34)C(=O)N([C@@H](C)CO)C[C@H]2C)cc1	21
SMILES	BL2 CD40 inh
C=CCN1[C@@H]2CN(C(C)=O)C[C@H]1C2c1ccc(Br)cc1 (some centres not stated)	11
COc1cccc(CN2CC3(C2)[C@H](c2ccccc2)[C@H](CO)N3C(=O)Cc2ccccc2)c1	12[25 µM]
O=C(Cc1cccnc1)N1CCCCN2[C@@H](CO)[C@@H](c3ccc(C#CC4(O)CCCC4)cc3)[C@@H]2C1	2[25 µM]
O=C(O)[C@H]1[C@H](CO)[C@H]2Cn3c(ccc(-c4ccc(F)cc4)c3=O)[C@@H]1N2CC1CCCC1	7
CC(=O)OC(C)(C)/C=C/C(=O)C(C)(O)C1C(O)CC2(C)C3CC=C4C(CC(O)C(=O)C4(C)C)C3(C)C(=O)CC12C (configuration not stated)	60*
COC(=O)[C@@H]1[C@@H](CO)[C@@H]2Cn3c(cccc3=O)[C@H]1N2C(=O)C1CC1	-9[25 µM]
C=C(C)[C@@H]1CCC(C)=C[C@H]1c1c(OC)cc(C)cc1OC	5[25 µM]
O=C(Cc1ccncc1)N1CCCCN2[C@H](C1)[C@@H](c1ccc(C#Cc3ccccc3F)cc1)[C@@H]2CO	-15[25 µM]
COC(=O)[C@@H]1[C@@H](CO)[C@@H]2Cn3c(ccc(-c4cccc(F)c4)c3=O)[C@H]1N2C(=O)CC1CC1	-9[25 µM]
COC(=O)[C@H]1[C@H](CO)[C@H]2Cn3c(cccc3=O)[C@@H]1N2C(=O)C1CC1	-11[25 µM]
COC(=O)[C@H]1[C@H](CO)[C@H]2Cn3c(ccc(/C=C/c4ccccc4)c3=O)[C@@H]1N2CC1CCCC1	20[25 µM]
COc1cc(C2c3cc4c(cc3CC3COC(=O)C32)OCO4)cc(OC)c1O (configuration not stated)	-45
O=C(Cc1ccccc1)N1CC2(C1)[C@H](c1ccccc1)[C@@H](CO)N2Cc1cccc(Cl)c1	25[25 µM]
O=C(Cc1ccccn1)N1CCCCN2[C@@H](CO)[C@H](c3ccc(-c4ccccc4F)cc3)[C@@H]2C1	7[25 µM]
C[C@@H]1CN([C@@H](C)CO)C(=O)CCCn2cc(nn2)CO[C@@H]1CN(C)C(=O)Oc1ccc2ccccc2c1	-7[25 µM]
C/C=C/c1ccc(C2[C@H]3CNC[C@@H]2N3CC2CCCCC2)cc1 (some centres not stated)	-1
CCN1C[C@]2(COC)CCC(OC)[C@@]34C5C[C@]6(O)[C@H](OC(=O)c7ccc(OC)cc7)C5[C@@](OC(C)=O)(C[C@H]6OC)[C@@H]([C@H](OC)C23)[C@@H]14 (some centres not stated)	11[25 µM]
CC=Cc1ccc2n(c1=O)C[C@@H]1[C@@H](CO)[C@H](C(=O)OC)[C@H]2N1C(=O)CC1CC1 (mixture of isomers)	-19[25 µM]
CC1=C(O)C(=O)C=C2C1=CC=C1C2(C)CCC2(C)C3CC(C)(C(=O)O)CCC3(C)CCC12C (configuration not stated)	110*
O=C1CNC[C@H]2[C@@H](c3ccc(Br)cc3)[C@@H](CO)N12	10
CCOP(=O)(CCP(=O)(OCC)OCC)OCC.C[CH2][Sn]([Cl])([Cl])[CH2]C	59*
CC(C)NC(=O)N1C[C@@H]2C(c3ccc(Br)cc3)[C@H](C1)N2CC1CC1 (some centres not stated)	18
O=C1CNC[C@@H]2[C@@H](c3ccc(Br)cc3)[C@@H](CO)N12	0[25 µM]
O=C(Cc1ccccn1)N1CCCCN2[C@H](CO)[C@@H](c3ccc(Br)cc3)[C@@H]2C1	1[25 µM]
O=C1CC[C@@]2(O)[C@H]3Cc4ccc(O)c5c4[C@@]2(CCN3CC2CC2)[C@H]1O5	-6
CN(C)CC#Cc1ccc([C@@H]2[C@H]3CN(C(=O)Cc4ccccn4)CCCCN3[C@H]2CO)cc1	-16[25 µM]
CC(=O)N1C[C@@H]2C(c3ccccc3)[C@H](C1)N2C (some centres not stated)	-1
C#CCN1C(C)=C(C(=O)CCO)C(c2cccc(-n3oo3)c2)C(C(=O)OC)=C1C (configuration not stated)	4[25 µM]

Screens (PubChem BioAssay)
